An excerpt weighted towards active compounds, which were near 19% of everything screened.
IL1B secr inh: qHTS for Inhibitors of Inflammasome Signaling: IL-1-beta AlphaLISA Primary Screen | THP-1 LPS/ATP IL-1B secretion, AlphaLISA, 16 h; active compounds read low | activity change, % at 57.5 µM | hit rate 4.7% among 360,000 | AID 743279, 2014; in the data active = activity change below about -50%; inconclusive = mostly about -30% to -49%; also: % is scaled to controls: 0 for no effect and ±100 for the full control effect
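THP-1 cells pretreated 1 hr with compounds (up to 57.5 uM final), then stimulated with LPS (250 ng/mL final) plus ATP (1.25 mM final); secreted IL-1B measured by AlphaLISA after 16 hr, decreased signal indicating inhibition.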
HepG2 tox: qHTS for Inhibitors of TGF-b: Cytotox Counterscreen; HepG2 CAGA-GFP viability, ATP luminescence, 18 h; Potency, µM (top dose mostly 46.1 µM), for the others: top-dose activity change, negative = cytotoxicity, actives largely listed as cytotoxic; hit rate 0.76% among 410,000; AID 588856, 2011; also: potency is read from the fitted curve at half-maximal effect
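HepG2 CAGA-GFP cells (1000/well, DMEM with 1% FBS) received compound, then TGF-beta at 500 pg/mL final, and were incubated 18 hours at 37 degrees C. Viability was read by CellTiter-Glo luminescence. Media-only wells were set as complete cell-killing and DMSO as no toxicity.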
DT40 TDP1 no CPT: qHTS for Inhibitors of human tyrosyl-DNA phosphodiesterase 1 (TDP1): qHTS in cells in absence of CPT; Potency, µM (titrated, usually from 46.2 µM), for inactives: at the highest dose activity change, negative = growth inhibition, most hits filed as inhibitors; hit rate 15% among 420,000; DT40 Tdp1-/- hTDP1 cells, no CPT, ATP luminescence, 48 h; AID 686978, 2013; also: potency is read from the fitted curve at half-maximal effect; % is scaled to controls: 0 for no effect and ±100 for the full control effect; nearly all actives have a fitted effect of over 55% in size
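Chicken DT40 Tdp1-/- cells stably complemented with human TDP1 were seeded at 400 cells/well with DMSO in place of 20 nM camptothecin. After compound pinning, cells grew at least 48 hr at 37 °C; viability read by CellTiter-Glo luminescence.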
TDP1 cell CPT: qHTS for Inhibitors of human tyrosyl-DNA phosphodiesterase 1 (TDP1): qHTS in cells in presence of CPT; chicken DT40 Tdp1-/-;hTDP1 cells + 20 nM CPT, ATP luminescence, 48 h; Potency, µM (doses to about 46.2 µM), for inactives: at the top dose activity change, negative = growth inhibition, hits mostly inhibitors; hit rate 12% among 420,000; AID 686979, 2013; also: potency is read from the fitted curve at half-maximal effect; % is scaled to controls: 0 for no effect and ±100 for the full control effect; nearly all actives have a fitted effect of over 55% in size
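Chicken DT40 Tdp1-/- cells stably complemented with human TDP1 were seeded at 400 cells/well in medium containing 20 nM camptothecin, exposed to pin-transferred compounds, and grown at 37 °C for at least 48 hr. Viability was read as ATP luminescence.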
TDP1 block: qHTS Assay for Inhibitors of Tyrosyl-DNA Phosphodiesterase (TDP1); Tyrosyl-DNA phosphodiesterase 1 (Homo sapiens), Q9NUW8; recombinant TDP1, AlphaScreen DNA substrate cleavage; Potency, µM (series often up to 130 µM), inactives show at the highest dose activity change, negative = inhibition, most hits filed as inhibitors; hit rate 0.28% among 350,000; also: potency is read from the fitted curve at half-maximal effect; % is scaled to controls: 0 for no effect and ±100 for the full control effect; nearly all actives have a fitted effect of over 40% in size
Target sequence (Q9NUW8 whole entry, looked up): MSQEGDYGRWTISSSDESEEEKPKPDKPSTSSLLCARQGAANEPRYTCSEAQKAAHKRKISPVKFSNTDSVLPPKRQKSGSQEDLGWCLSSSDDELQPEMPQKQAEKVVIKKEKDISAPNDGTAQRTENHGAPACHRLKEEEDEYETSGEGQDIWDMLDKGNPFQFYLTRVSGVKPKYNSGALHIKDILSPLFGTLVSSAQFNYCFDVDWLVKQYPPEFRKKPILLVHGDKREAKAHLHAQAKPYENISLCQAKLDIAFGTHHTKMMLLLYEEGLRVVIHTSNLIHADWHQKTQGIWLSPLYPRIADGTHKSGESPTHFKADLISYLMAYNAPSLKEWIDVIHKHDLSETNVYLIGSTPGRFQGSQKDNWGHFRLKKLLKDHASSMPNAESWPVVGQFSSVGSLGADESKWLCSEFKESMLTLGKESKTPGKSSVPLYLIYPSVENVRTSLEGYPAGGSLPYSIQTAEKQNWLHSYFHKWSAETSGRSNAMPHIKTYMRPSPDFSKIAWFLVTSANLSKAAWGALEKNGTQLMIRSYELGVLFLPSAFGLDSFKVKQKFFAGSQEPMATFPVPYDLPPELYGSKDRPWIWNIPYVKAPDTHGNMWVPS
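Recombinant E. coli-expressed Tdp1 (1 nM) preincubated with compound 15 min at RT, then 5'-biotin/3'-phosphotyrosine-FITC DNA substrate (15 nM) added for 5 min. AlphaScreen beads (10 ug/ml) added, 10 min RT; tyrosine-FITC cleavage read as signal loss.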
TGFb inhibitor: qHTS for Inhibitors of TGF-b | HepG2 CAGA-GFP TGF-b/SMAD3 reporter, GFP fluorescence, 18 h; TGF-beta stimulated, 500 pg/mL final | Potency, µM (doses to about 46.1 µM), for inactives: at the top dose activity, negative = inhibition, usual class: inhibitors | hit rate 1.2% among 410,000 | AID 588855, 2011; also: potency is read from the fitted curve at half-maximal effect; % is scaled to controls: 0 for no effect and ±100 for the full control effect; nearly all actives have a fitted effect of over 65% in size
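First, reporter cells (HEPG2 CAGA-GFP) rested 2 h at 37 degrees C. Next, compounds were pinned in and TGF-beta added to 500 pg/mL final. After 18 h, GFP was imaged per cell and summed per well.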
The depositor's hits bear a star; i = inactive; ? = inconclusive; . = no result shown; [ ] = dose if it differs, or a comment. Unless noted, calls follow the shape of the dose curve; as a rule, active = well fitted curve in the direction sought with a large enough effect; inconclusive = small, poorly fitted or top-dose-only effect, or another doubt; inactive = no such curve, though single readings can be large; an effect the other way counts as inactive or inconclusive.

SMILES	IL1B secr inh	HepG2 tox	DT40 TDP1 no CPT	TDP1 cell CPT	TDP1 block	TGFb inhibitor
CCN(CC)c1ccc(/C=N/N(c2ccccc2)c2ccccc2)c(O)c1	-23.9	7.6%	?	?	5.6%	-1.6%
CC(CN1CCCC1)OC(=O)c1ccc(Cl)cc1 (centres undefined)	2.2	-16.7%	-1.5%	3.8%	1.7%	3.7%
CCc1nc2ccc(C)cc2c(C(=O)Oc2cccc3cccnc23)c1C	-6.0	-21.2%	23.1µM*	?	5.3%	3.5%
CCCCNC(=O)C(=O)Nc1ccc2c(c1)N(S(=O)(=O)c1cccs1)CCC2	34.7	-31.0%	1.84µM*	2.59µM*	.	6.8%
CCC(=O)NC(=S)Nc1cccc(Cl)c1N1CCCCC1	52.4	-60.9%	11.2µM*	11.2µM*	4.0%	14.1µM*
O=C(N/N=C/c1ccncc1)NC12CC3CC(CC(C3)C1)C2	-5.4	-5.5%	?	-15.1%	.	?
COc1ccc(N2CCN(C(=O)c3ccc(N(C)S(=O)(=O)c4ccc(C)cc4)cc3)CC2)cc1	0.0	2.0%	16.4µM*	16.4µM*	3.7%	-10.0%
CC(CCc1ccco1)NC(=O)c1cc2c(-c3ccccc3F)nn(C)c2s1 (centres undefined)	-23.9	-2.9%	?	?	6.9%	-11.1%
C=CCCn1c(Cl)c(C#N)sc1=O	.	-46.9%	.	.	7.4%	-20.6%
CCOc1ccc(C(=O)NC(=S)Nc2ccc(N3CCCCC3)cc2)cc1[N+](=O)[O-]	8.5	-5.7%	?	11.6µM*	8.2%	-26.1%
Cc1ccc(C)c(Nc2nc(NCc3ccco3)nc3nccnc23)c1	.	-3.0%	?	?	-15.9%	2.3%
COc1ccccc1CNC(=O)c1cc2c(-c3ccc(Cl)cc3)nn(C)c2s1	.	-17.4%	?	?	?	0.4%
FC(F)(F)c1ccc(NC(=S)NC2CCCCC2)cc1	-99.7*	-39.4%	18.4µM*	?	2.7%	?
CSc1cnn(CCC#N)c(=O)n1	-1.3	.	-25.5%	-21.4%	.	.
O=C(CN1C(=O)CCc2cc(S(=O)(=O)N3CCOCC3)ccc21)NCc1ccccc1Cl	.	-14.7%	-14.5%	-0.2%	3.8%	-22.6%
CSc1ccc(S(=O)(=O)Nc2ccc3c(c2)NC(=O)CC3)cc1	16.3	-4.1%	23.1µM*	?	2.6%	?
CC(C)(C)c1ccccc1NC(=S)NCc1ccccc1	-0.8	-17.2%	18.4µM*	?	4.2%	-26.2%
CCCCNC(=O)CSc1nc2n[nH]c(C)c2c(=N)n1-c1cccc(C)c1	.	-22.3%	11.6µM*	18.4µM*	-0.9%	?
COc1ccc(CCNC(=O)c2c(Nc3ccccc3C)sc(C(=O)c3ccccc3)c2N)cc1OC	.	-39.1%	9.2µM*	?	8.3%	?
Cc1ncc2c(n1)-c1cc(F)ccc1SC2	-4.1	0.8%	1.4%	-5.1%	.	0.8%
Cc1ccc(NC(=O)C(c2ccc(Cl)cc2)N2CCCCC2)cc1 (centres undefined)	-12.3	-18.2%	13µM*	14.6µM*	3.9%	-4.2%
CCN(CC)c1ccc(/C=N/NC(=O)c2ccc([N+](=O)[O-])cc2)cc1	1.4	-7.3%	-8.2%	-12.4%	-2.7%	3.8%
O=C(CN1C(=O)C2CCCCN2c2ccc(C(=O)N3CCCC3)cc21)NCc1cccc(F)c1 (centres undefined)	.	-1.7%	-15.7%	-21.9%	1.8%	0.2%
COc1ccccc1NC(=O)COC(=O)c1c(NC(C)=O)sc(C)c1C	1.0	-4.1%	16.4µM*	?	.	8.2%
O=C(NC1CCCCC1)C(c1ccc(-c2ccccc2)cc1)n1c(=O)c(-c2ccco2)nc2ccccc21 (centres undefined)	19.7	.	14.6µM*	?	.	.
SMILES	IL1B secr inh	HepG2 tox	DT40 TDP1 no CPT	TDP1 cell CPT	TDP1 block	TGFb inhibitor
O=C(c1ccccc1)c1ccccn1	18.0	-2.6%	-2.3%	-1.8%	3.4%	-1.1%
CCCCCCN1C[C@H](n2cc(COC(=O)c3ccccc3)nn2)[C@@H](O)C[C@@H]1c1ccc(C)cc1	24.9	10µM*	?	?	.	?
CCn1cc(S(=O)(=O)c2ccc(C)cc2)[nH]c1=O	-1.9	11.8%	18.7%	15.6%	2.3%	11.1%
Cc1cc(C)c(S(=O)(=O)NCCc2sc(-c3cccnc3)nc2C)c(C)c1	.	-18.3%	.	.	3.3%	-3.3%
COc1ccc(NC(=O)c2cnc(C)cn2)cc1-n1cnnn1	16.0	-13.2%	-12.6%	-14.4%	1.1%	6.0%
Cc1ccc(-c2cn3c(n2)sc2cc(C(=O)NC4CCCCCC4)ccc23)cc1	.	-7.4%	16.4µM*	10.3µM*	-1.3%	13.2%
C=CC[C@H](CC(=O)OC(C)(C)C)C(=O)OC[C@@H]1CCCN1C(=O)[C@H](CC=C)CC(=O)N[C@H](CO)Cc1ccccc1	-28.7	-25.3%	?	25.9µM*	-0.4%	?
COC(=O)c1ccc(C(NC(=O)OCc2ccccc2)/C(F)=C/[C@@H](C)C(=O)Nc2ccc(OC)cc2)cc1 (some centres undefined)	.	.	.	.	4.5%	.
CC1OC23CCCCC2C(C#N)(C(=N)O3)C1(C#N)C#N (centres undefined)	?	-13.2%	?	?	5.2%	0.0%
Cc1cccc(C)c1-n1ncc(C(=O)O)c1C1CCN(C(=O)OC(C)(C)C)CC1	.	-1.7%	-2.3%	-0.9%	2.5%	-5.1%
Cc1ccc(S(=O)(=O)NC2CC(C)(C)N(O)C(C)(C)C2)cc1	19.3	3.4%	20.6µM*	?	2.9%	?
CCOC(=O)[C@]12CCCC=C1N(Cc1cccc3ccccc13)C(=O)[C@H](CC(=O)NCc1cccs1)C2	-23.8	.	23.1µM*	?	.	.
CC(=O)c1cc2c(cc1NC(=O)c1c(C)nn(-c3ccc(C)cc3)c1-n1cccc1)OCO2	.	-17.9%	-1.8%	-2.1%	-2.8%	-18.1%
CCOc1ccc(/C=N/Nc2cc(N3CCOCC3)nc(C)n2)c(O)c1	74.4	-22.0%	?	?	3.1%	-10.0%
CN(C1=NS(=O)(=O)c2ccccc21)c1ccc(OC(=O)c2ccccc2)cc1	-13.7	-5.8%	?	0.5%	.	-1.2%

Screening data deposited in PubChem BioAssay by National Center for Advancing Translational Sciences (NCATS).
